Most compounds without a hit are left out; they make up all but 7.6% or so of the library.
RORg inh – ROR gamma (mouse) transcription inhibition; Drosophila S2 Gal4-RORgamma UAS-luciferase reporter, 20 h; Potency, µM (series often up to 53.6 µM), for inactives: at the highest dose activity change, negative = inhibition, most hits filed as inhibitors; 310,000 compounds, 5.4% hits; AID 2551; note: potency is the fitted concentration of half-maximal effect; % is set by controls: 0 for no effect and ±100 for the full control effect; nearly all actives have a fitted effect of over 60% in size
Target sequence (P51450 whole entry, looked up, the tested form may be a part): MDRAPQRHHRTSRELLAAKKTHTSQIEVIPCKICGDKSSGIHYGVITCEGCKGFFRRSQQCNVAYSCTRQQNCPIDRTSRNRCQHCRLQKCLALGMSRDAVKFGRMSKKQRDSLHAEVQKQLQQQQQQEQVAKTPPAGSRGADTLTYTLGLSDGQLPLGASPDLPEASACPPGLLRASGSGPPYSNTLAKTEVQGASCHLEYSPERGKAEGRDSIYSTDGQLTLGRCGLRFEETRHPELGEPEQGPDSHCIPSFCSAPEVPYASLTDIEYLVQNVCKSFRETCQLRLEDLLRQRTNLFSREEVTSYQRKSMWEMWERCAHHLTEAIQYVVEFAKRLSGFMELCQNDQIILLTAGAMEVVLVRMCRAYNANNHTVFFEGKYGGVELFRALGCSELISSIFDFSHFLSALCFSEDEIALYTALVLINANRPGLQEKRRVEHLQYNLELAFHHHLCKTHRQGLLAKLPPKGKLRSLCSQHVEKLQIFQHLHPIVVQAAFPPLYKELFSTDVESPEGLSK
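ROR gamma transcriptional activity was tracked as Gal4-UAS luciferase output in stably transfected Drosophila Schneider cells, with compound added 1 hr before 700 uM copper sulfate induction and a 20 hr ambient-temperature incubation.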
VP16 counter – inhibits Gal4-VP16 luciferase reporter, ROR gamma counter-screen | Drosophila S2 Gal4-VP16 UAS-luciferase, luminescence, 20 h | Potency, µM (doses to about 53.6 µM), without a hit: at the highest dose activity, negative = inhibition, actives largely listed as inhibitors | 310,000 compounds, 3.5% hits | AID 2546;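 note: Gal4-VP16 expression switched on by copper sulfate through the metallothionein promoter; potency is the fitted concentration of half-maximal effect; % is set by controls: 0 for no effect and ±100 for the full control effect; nearly all actives have a fitted effect of over 50% in size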
ELG1 repair inh – inhibitors of ELG1-dependent DNA repair in HEK293T cells | Potency, µM (highest dose often 46.1 µM), for the others: top-dose activity change, negative = inhibition, actives largely listed as inhibitors | AID 504467 | HEK293T ELG1-luciferase reporter, luminescence, 16 h; DNA damage induced by 5-fluorouridine | 330,000 compounds, 2.3% hits; note: potency is the fitted concentration of half-maximal effect; % is set by controls: 0 for no effect and ±100 for the full control effect; nearly all actives have a fitted effect of over 55% in size
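DMSO vehicle served as the neutral condition. Each well held 2,000 cells given 5-fluorouridine plus compound; after 16 hr at 37 °C/5% CO2, ONE-Glo was added and luciferase measured 30 min later.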
BRCA1 expr up – increases BRCA1 expression | MCF7-BRCA1-FFLuc reporter, luminescence, 48 h; response scale: scaled: vehicle 0%, 10 µM genistein 100% | 380,000 compounds, 1.1% hits | AID 624202 | Potency, µM (highest dose often 46.1 µM), for inactives: at the highest dose activation, actives largely listed as activators; note: potency is the fitted concentration of half-maximal effect; nearly all actives have a fitted effect of over 80% in size
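MCF7-BRCA1-FFLuc cells, 2000/well in phenol-red-free MEM, attached 2 h then treated 48 h at 37 C. Luciferase luminescence read 15 min after reagent; normalized to genistein maximum activation (10microM) and DMSO, concentration-response fitted.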
Giardia kill – kills Giardia lamblia. Giardia lamblia trophozoite viability. activity change, % at 7.66 µM, hits read low. 340,000 compounds, 0.15% hits; in the data active = activity change below about -80%; inconclusive = between about -30% and that limit;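 note: parasites exposed to compound for two days anaerobically before the ATP read; % is set by controls: 0 for no effect and ±100 for the full control effect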
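Giardia lamblia trophozoites (100 cells/well) were incubated with compounds for 48 h at 37 deg C under anaerobic conditions. Viability was read as ATP content by one-step luminescence after 15-30 min at room temperature.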
p53 reactivation – re-activators of mutant p53; Potency, µM (top dose mostly 92.2 µM), for the others: top-dose activity change, positive = activation, usual class: activators; 320,000 compounds, 0.063% hits; H1299 p53-A138V BP100-luciferase reporter, luminescence, 24 h; note: potency is the fitted concentration of half-maximal effect; % of control where 0% means no effect; nearly all actives have a fitted effect of over 45% in size
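p53-null H1299 cells stably carrying temperature-sensitive p53-A138V and a BP100-luciferase reporter were pinned with compounds (4-point, 1:5 series) and held 24 hrs at 37 deg C. Luminescence was read 10 min after detection reagent.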
Starred values were filed as active, the others as inactive; ? = inconclusive; . = not tested or not shown; [ ] = dose if it differs, or a comment. Unless noted, calls come from the whole dose curve; as a rule, active = well fitted curve in the direction sought with a large enough effect; inconclusive = small, poorly fitted or top-dose-only effect, or another doubt; inactive = no such curve, though single readings can be large; an effect the other way counts as inactive or inconclusive.

SMILES	RORg inh	VP16 counter	ELG1 repair inh	BRCA1 expr up	Giardia kill	p53 reactivation
COc1ccc(NC(=O)CSc2n[nH]c(=O)n2Cc2ccccc2)cc1Cl	6%	2%	?	-21%	7	0%
CCCOC(=O)c1c(NC(=O)CCCn2nc([N+](=O)[O-])c(Cl)c2C)sc(C(=O)OC)c1C	-2%	1%	?	-29%	-12	0%
COc1ccc(/C=C/c2nc(N)nc(-c3ccccc3O)n2)cc1OC	?	?	21µM*	-58%	2	-11%
COC(=O)CSc1nc2ccc(NC(C)=O)cc2s1	-8%	0%	6%	-24%	0	-4%
O=C(CCCN1C(=O)/C(=C\c2ccco2)SC1=S)Nc1ccc(O)cc1C(=O)O	11µM*	14µM*	0%	-1%	7	2%
COc1cccc(-c2nnc3sc(-c4ccco4)nn23)c1	25%[10 µM]	4%	?	8.9µM*	-10	15%
O=C(CSc1nnnn1C1CCCCC1)N1CCN(C(=O)c2ccco2)CC1	3.2µM*	7.9µM*	?	-10%	-1	-4%
COc1ccc(-c2csc(NC(=O)C3CC(=O)N(Cc4ccccc4)C3)n2)cc1OC (stereo not drawn)	3%	-2%	12µM*	-34%	10	-29%
COc1ccc(Nc2nc(-c3cccs3)nc3ccccc23)c(OC)c1	-3%	-6%	?	8%	9	-3%
O=C(NC(c1ccc(Cl)cc1)c1cc(Cl)c2cccnc2c1O)c1cccnc1 (stereo not drawn)	0.71µM*	0.71µM*	?	-83%	-23	18%
CN(CC(=O)Nc1cccc(F)c1)C(=O)CCc1nc2sc3c(c2c(=O)[nH]1)CCCC3	.	.	?	-18%	32	8%
COc1cccc(C(=O)Nc2c3c(nn2-c2ccc(Cl)cc2)CS(=O)(=O)C3)c1	.	.	.	-18%	.	.
CC(C)n1c(NCc2ccc(N(C)C)cc2)nc2ccccc21	-2%	-4%	?	1%	-18	1%
CCOC(=O)N1CCN(C(=O)COC(=O)CNC(=O)c2ccc(Cl)cc2Cl)CC1	.	.	16%	-16%	-9	4%
CCOc1ccc(/C=N/n2cc(-c3ccccc3)[nH]c2=S)cc1	1.3µM*	?	10%	-27%	-12	13%
O=C(/C=C/C(Cl)(Cl)Cl)Nc1ccc(Cl)cc1	.	.	.	-28%	-11	.
CNC(=S)N=Nc1c(O)[nH]c2ccc(C(C)C)cc12	4µM*	2.8µM*	-5%	-47%	-4	-7%
O=C(Nc1ccncc1)c1ccc(-c2ccccc2)cc1	7.9µM*	?	1.8µM*	9%	-29	-3%
Cc1ccc(C)c(-c2nnc(NC(=O)CCS(=O)(=O)c3ccccc3)o2)c1	.	.	-2%	19%	1	-3%
COC(=O)C(NC(=O)CCc1nnc2ccc(N3CCCCC3)nn12)C(C)C (stereo not drawn)	1%	3%	?	11µM*	-8	?
COc1ccc(C)cc1N=Nc1ccc(O)c2ncccc12	0.79µM*	0.63µM*	?	-96%	-13	0%
Cc1ccc2nc(Nc3nc(CSc4nnnn4-c4ccccc4)cc(=O)[nH]3)nc(C)c2c1	7%	14%	3%	2%[1.84 µM]	-12	1%
Cc1ccc(S(=O)(=O)N2C[C@@H](C)[C@]3(C2)[C@H](O)[C@H](OC(=O)Nc2cccs2)C[C@H]2C(=O)N(c4ccccc4)C(=O)[C@H]23)cc1	.	.	.	-73%	.	.
Cc1cc(O)c(Oc2cc(C)cc(O)c2O)c(O)c1	18µM*	?	0%	-58%	-18	17%
O=C(CSc1nnc2c(n1)[nH]c1ccc(S(=O)(=O)N3CCOCC3)cc12)Nc1ccccc1Cl	16%	-8%	-21%	-20%	6	-10%
SMILES	RORg inh	VP16 counter	ELG1 repair inh	BRCA1 expr up	Giardia kill	p53 reactivation
Cc1ccc(Cl)cc1NC(=O)Cn1c(=O)c2ccccc2n2nncc12	.	.	.	0%	.	.
Cc1nnc(SCC(=O)Nc2nsc(-c3ccc(C(C)(C)C)cc3)n2)s1	?	-13%	?	1.1µM*	-4	?
C=CCC1(CC=C)CCCN1C(=O)c1cc(COc2ccc(F)c(F)c2)on1	9%	?	?	0%	5	19%
CCCCCCn1cc(C(=O)O)c(=O)c2cc(F)c(N3CCN(C)CC3)cc21	17%	-13%	-5%	-6%	8	-5%
Clc1ccc(OCc2nc3ccccc3[nH]2)cc1	?	-3%	?	3.2µM*	-25	9%
Cc1ccc(NS(=O)(=O)c2ccc3c(c2)NC(=O)C(C)C(=O)N3)c(Br)c1 (stereo not drawn)	26%	-1%	-8%	-7%	-10	.
CC(C)NC(=O)N(C)C[C@H]1Oc2c(NC(=O)Nc3ccc4c(c3)OCO4)cccc2C(=O)N([C@H](C)CO)C[C@@H]1C	.	.	?	-3%	?	12%
COCCCNC(=S)NC(=O)c1ccc(C)cc1	13µM*	?	?	6.3µM*	9	?
COc1ccc2c(c1)c1ncn(Cc3ccco3)c(=O)c1n2C	24%	?	16µM*	38%	3	5%
O=[N+]([O-])c1cc(Cl)c2cccnc2c1O	2.8µM*	4µM*	?	-89%	-11	18%
CC1CCCN(C(=O)c2ccc(Cl)c(S(=O)(=O)N3CCCCCC3)c2)C1 (stereo not drawn)	.	.	?	29%	56	?
COc1ccc(-c2[nH]c3ccccc3c2SCCNC(=O)c2ccccc2)cc1	?	?	16µM*	-85%	-5	2%
Cc1ccccc1C(=O)NCCNC(=O)c1ccco1	12%	2%	10%	1%	-14	-6%
COc1ccc(NS(=O)(=O)c2ccc(O)c(NC(=O)c3cc4c(C)nn(-c5ccc(F)cc5)c4s3)c2)cc1	?	22µM*	-22%	-76%	-4	-25%
COc1ccc(N(CC(=O)Nc2ccc3c(c2)OCO3)S(=O)(=O)c2ccc(C)cc2)cc1OC	5%	-6%	26µM*	0%	-11	1%
CC(C)(C)n1nnnc1CN(Cc1ccc(F)cc1)Cc1ccco1	10%	20%	-1%	0%	-6	?
c1ccc2c(c1)CC/C2=N/Nc1nc2ccccc2[nH]1	1.1µM*	5.6µM*	?	?	-18	3%
COC(=O)c1cc(OC)c(OC)cc1NC(=O)c1ccc(OC)c(OC)c1	12%	-5%	?	-14%	22	-1%
COc1ccc(-c2cc(C(=O)N(C)CCc3ccc(OC)c(OC)c3)c3ccccc3n2)cc1	5µM*	-9%	13%	-9%	10	7%
COc1cc(-c2n[nH]c(=S)n2-c2ccc(Br)cc2)cc(OC)c1OC	8.9µM*	?	11%	-18%	15	49%

Screens: PubChem BioAssay, National Center for Advancing Translational Sciences (NCATS)
